A selection: hits, their analogues and other compounds. The true share with any hit is near 2.8%.
Pol eta inh-1: DNA polymerase eta (human) inhibition. AID 588591. Potency, µM (titrated, usually from 114 µM), hits mostly inhibitors. recombinant Pol eta, fluorescent DNA replication assay. Q9Y253. hit rate 1.2% among 390,000
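Pol eta at 10 nM preincubated with compounds 15 min at room temperature; reaction started with fluorescent substrate (50 nM final) and read kinetically at 0 and 10 min.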
Pol beta inh-1: DNA polymerase beta (human) inhibition | Potency, µM (highest dose often 114 µM), usual class: inhibitors | AID 485314 | P06746 | Pol beta primer extension/strand displacement, fluorescence kinetic | hit rate 1.3% among 340,000
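Reaction started by 50 nM substrate onto compound-treated Pol beta (10 nM, 15 min preincubation, room temperature); plates read at 0 min and 10 min. Normalized concentration-effect data fitted by four-parameter Hill equation.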
Pol kappa inh-1: DNA polymerase kappa (human) inhibition; purified Pol kappa, fluorescent DNA synthesis assay, 10 min; Potency, µM (doses to about 107 µM), hits mostly inhibitors; hit rate 0.53% among 400,000
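Pol kappa 10 nM + cpd, 15 min RT; start w/ substrate 50 nM final; fluorescence kinetic read, 0 and 10 min. Neg ctrl: buffer, no enzyme.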
Pol iota inh: DNA polymerase iota (human) inhibition | Q9UNA4 | Pol iota fluorescent replication assay, 10 min | Potency, µM (doses to about 115 µM), usual class: inhibitors | hit rate 1% among 390,000
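Pol iota at 10 nM preincubated 15 min with compounds at room temperature; reaction started with fluorescent substrate, 50 nM final. Fluorescence read kinetically at 0 and 10 min; buffer-only wells as negative control.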
WRN inhibitor: blocks human WRN helicase; Q14191; Potency, µM (highest dose often 114 µM), usual class: inhibitors; hit rate 0.46% among 360,000; WRN helicase unwinding, fluorescent forked duplex, kinetic; further: nearly all actives have a fitted effect of over 55% in size
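WRN at 20 nM final was preincubated with compound for 15 min at room temperature; reaction started with 100 nM forked duplex oligonucleotide carrying fluorophore and quencher plus 2 mM ATP (final). Unwinding followed kinetically by red fluorescence (ex 525/em 598 nm).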
PI5P4Ka inh: inhibitors of human PI5P4K alpha; hit rate 1.2% among 330,000; PI5P4Kalpha enzyme, ADP-Glo luminescence, 60 min; stronger effect = lower value; max response, %; active means max response of -50% or lower; inconclusive means between -30% and -50%; inactive means -30% or higher; further: value at the top dose of about 77 µM
Target sequence (P48426 whole entry, looked up): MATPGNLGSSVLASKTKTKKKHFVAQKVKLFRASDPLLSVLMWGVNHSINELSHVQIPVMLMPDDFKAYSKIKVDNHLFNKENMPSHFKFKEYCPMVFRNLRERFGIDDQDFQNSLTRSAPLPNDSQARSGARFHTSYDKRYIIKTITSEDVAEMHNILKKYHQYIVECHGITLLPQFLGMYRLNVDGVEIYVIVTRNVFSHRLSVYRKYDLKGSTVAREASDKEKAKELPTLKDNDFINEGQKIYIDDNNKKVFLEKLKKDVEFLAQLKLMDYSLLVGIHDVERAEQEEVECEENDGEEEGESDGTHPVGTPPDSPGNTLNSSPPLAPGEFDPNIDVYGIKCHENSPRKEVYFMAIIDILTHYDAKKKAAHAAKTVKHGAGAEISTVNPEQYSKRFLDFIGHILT
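Enzyme plus substrate dispensed, test compounds pinned in, then ATP (5 microM final) added. After 60 min at RT, ADP-Glo reagent 1 for 45 min and reagent 2 for 30 min preceded luminescence imaging.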
Pol beta inh-2: Inhibitors of human DNA polymerase beta, hit validation. shares compounds with Pol beta inh-1. Pol beta primer extension/strand displacement, fluorescence kinetic. Potency, µM, most hits filed as inhibitors. hit rate 87% among 250; calls by dose curve
Klenow counter: counter-screen for DNA polymerase beta inhibitors: Klenow fragment inhibition. Klenow exo- polymerase counter-screen, fluorescent DNA substrate. activity change, negative = inhibition, % at 57.1 µM. shares compounds with Pol beta inh-1. 250 tested, under 10 active
HIV RT inh: inhibits HIV-1 reverse transcriptase in counter-screen; HIV-1 RT polymerase activity, counter-screen; 250 tested, under 10 active; AID 540301; activity % (negative = inhibition, positive = activation), % at 57.1 µM; shares compounds with Pol beta inh-1
POLB valid: validation of human DNA polymerase beta inhibitors; hit rate 91% among 110; shares compounds with Pol beta inh-1; AID 540325; radiolabeled primer extension gel assay, phosphorimager; inhibition, % at 10 µM;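 active means inhibition at 10 µM of 30% or more; inconclusive means no clear call, values can overlap the other calls; inactive means inhibition at 10 µM under 30%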
Pol iota confirm: Confirm cherry-picked inhibitors of human polymerase iota; shares compounds with Pol kappa inh-1; Pol iota primer extension, TAMRA/BHQ fluorescence; Potency, µM, actives largely listed as inhibitors; hit rate 77% among 1,500; AID 720496
Pol kappa inh-2: confirmation of human DNA polymerase kappa inhibitors; shares compounds with Pol eta inh-1; purified Pol-kappa, fluorescent strand-displacement substrate; Potency, µM, usual class: inhibitors; hit rate 76% among 920; AID 720501
Pol eta inh-2: confirmation of human DNA polymerase eta inhibitors; shares compounds with Pol eta inh-1; AID 720502; Pol eta primer extension, TAMRA/BHQ fluorescence, 10 min; Potency, µM, hits mostly inhibitors; hit rate 64% among 2,600
Large screens that a line does not name were inactive (follow-up assays come after a bar, where shown). Unless noted, the call rests on the fitted dose curve; in most records, active means well fitted curve in the direction sought with a large enough effect; inconclusive means small, poorly fitted or top-dose-only effect, or another doubt; inactive means no such curve, though single readings can be large; an effect the other way counts as inactive or inconclusive.

Cc1ccc(-n2cccc2/C=C2/C(=N)N3C(=NC2=O)SN=C3S(C)(=O)=O)cc1	Pol eta inh-1 32µM, Pol beta inh-1 16µM, Pol kappa inh-1 inconclusive, Pol iota inh 18µM, WRN inhibitor inconclusive, PI5P4Ka inh -67 | Pol beta inh-2 16 | Klenow counter inactive | HIV RT inh inactive | Pol iota confirm 84 | Pol eta inh-2 67
CCC(CO)Oc1cc(NCc2ccc(O)cc2)c2ncn(C(C)C)c2c1 (stereo unspecified)	none (no result: Pol beta inh-1)
CC1=C(C(=O)OC(C)C)C(c2ccc(Cl)cc2)n2c(s/c(=C\c3ccc(OCC(=O)O)cc3)c2=O)=N1 (stereo unspecified)	Pol eta inh-1 8.9µM, Pol beta inh-1 3.5µM, Pol iota inh inconclusive | Pol beta inh-2 7.1 | Klenow counter inactive | HIV RT inh inactive | Pol iota confirm 38 | Pol eta inh-2 60
O=C(Nc1ccc(Br)cc1)c1cc([N+](=O)[O-])cc([N+](=O)[O-])c1	none
COc1ccc(CN2CCN(C3CCC3)CC2CCO)c(F)c1 (stereo unspecified)	none
c1coc(-c2nnc3sc(Cc4cccs4)nn23)c1	Pol eta inh-1 28µM, Pol beta inh-1 13µM, Pol kappa inh-1 20µM, Pol iota inh 7.9µM, WRN inhibitor 45µM (no result: PI5P4Ka inh) | Pol beta inh-2 22 | Klenow counter inactive | HIV RT inh inactive | POLB valid 36 | Pol iota confirm inconclusive | Pol eta inh-2 inconclusive
Cc1nc(C)c(C(=O)Nc2ncc([N+](=O)[O-])s2)o1	Pol eta inh-1 8.9µM, Pol beta inh-1 16µM, Pol kappa inh-1 inconclusive, Pol iota inh 18µM, WRN inhibitor inconclusive, PI5P4Ka inh inconclusive | Pol beta inh-2 35 | Klenow counter inactive | HIV RT inh inactive | POLB valid 100 | Pol kappa inh-2 30 | Pol eta inh-2 inconclusive
COc1ccc(-c2nnc(Nc3ccc(S(=O)(=O)Nc4nccs4)cc3)c3ccccc23)cc1	Pol eta inh-1 32µM, Pol beta inh-1 1.8µM, Pol kappa inh-1 50µM, Pol iota inh 20µM, WRN inhibitor 50µM | Pol beta inh-2 7.9 | Klenow counter inactive | HIV RT inh inactive | Pol iota confirm inconclusive | Pol kappa inh-2 34 | Pol eta inh-2 43
C=CCn1c(SCC(=O)Nc2ccc(-c3nc4ccc(C)cc4s3)cc2)nnc1-c1ccccc1	Pol eta inh-1 inconclusive, Pol beta inh-1 6.3µM, Pol iota inh 56µM, WRN inhibitor inconclusive | Pol beta inh-2 20 | Klenow counter inactive | HIV RT inh inactive | POLB valid 60 | Pol iota confirm 67 | Pol eta inh-2 inconclusive
CC1C(=O)C(C)C(c2ccccc2F)NC1c1ccccc1F (stereo unspecified)	none
O=C1NC(=O)C(=Cc2ccccc2)N1	none (no result: Pol beta inh-1)
CCc1ccc(-n2cccc2/C=C2/C(=N)N3C(=NC2=O)SN=C3S(C)(=O)=O)cc1	Pol eta inh-1 20µM, Pol beta inh-1 6.3µM, Pol kappa inh-1 79µM, Pol iota inh inconclusive, PI5P4Ka inh -61 | Pol beta inh-2 32 | Klenow counter inactive | HIV RT inh inconclusive | POLB valid 73 | Pol iota confirm inconclusive | Pol kappa inh-2 67 | Pol eta inh-2 48

Source: PubChem
